Shown are actives, neighbours in structure and some others; about 8% of the full set was active somewhere.
MARV entry inh – qHTS for inhibitors of binding or entry into cells for Marburg Virus | Marburg virus pseudotyped entry inhibition, cell reporter | Potency, µM (highest dose often 37.8 µM), usual class: inhibitors | 1.8% of 300,000 active | AID 540276, 2011; calls by dose curve; tested in HEK293 cells
SARS PLP yeast – qHTS of Yeast-based Assay for SARS-CoV PLP | S. cerevisiae expressing SARS-CoV PLpro, growth rescue | Potency, µM (series often up to 32.9 µM), usual class: activators | 0.19% of 330,000 active | AID 485353, 2010; calls by dose curve; also: nearly all actives have a fitted effect of over 55% in size
HCMV inh – qHTS Assay for inhibitors of the human cytomegalovirus (HCMV) | HFF cells, HCMV-luciferase reporter, 72 h; stronger effect = lower value | activity change, negative = inhibition, % at 57.5 µM | 4.5% of 410,000 active | AID 1259415, 2018; in the data active = activity change below about -60%; inconclusive = no clear call, values can overlap the other calls; inactive = above about -39%
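Inhibition of viral replication was scored as loss of reporter luminescence in HFFs infected with HCMV-luciferase (MOI 1 PFU/cell) for 72 h; compounds tested at 2 doses, normalized to buffer and Salinomycin controls.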
FMDV inh – High Throughput Screening for Foot and Mouth Disease Virus Antivirals; Potency, µM (highest dose often 57.9 µM), most hits filed as inhibitors; FMDV antiviral cell-based qHTS; 1.2% of 410,000 active; AID 1159524, 2015; calls by dose curve; tested in HEK293T cells; also: read-out not given here; nearly all actives have a fitted effect of over 45% in size
LASV entry inh – qHTS for Inhibitors of binding or entry into cells for Lassa Virus; Lassa virus pseudotype entry inhibition, cell reporter; Potency, µM (highest dose often 37.9 µM), most hits filed as inhibitors; 1.2% of 300,000 active; AID 540256, 2011; calls by dose curve; tested in HEK293 cells; also: nearly all actives have a fitted effect of over 50% in size
HCV inhibitor – qHTS Assay for Inhibitors of Hepatitis C Virus (HCV); 3.4% of 340,000 active; Potency, µM (highest dose often 41.8 µM), most hits filed as inhibitors; AID 651820, 2012; Huh7.5.1 HCVcc-Cre infection, luciferase reporter, 44 h; active = well fitted inhibition curve with a large enough effect; inconclusive = small, poorly fitted or top-dose-only effect, or another doubt; inactive = no such curve, though single readings can be large or run the other way
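Cells seeded at 1,000/well and cultured 4 h, then compounds added followed by HCVcc-Cre virus (~0.5 moi). After 44 h further culture, luciferase substrate was added, plates held 15 min at room temperature, and luminescence read for 15 sec.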
Numbers stand for hits; n = inactive; u = inconclusive; x = no result given; ! = not confirmed by another sample.

SMILES	MARV entry inh	SARS PLP yeast	HCMV inh	FMDV inh	LASV entry inh	HCV inhibitor
CC(=O)c1ccc2c(c1)N(CCCN(C)C)c1ccccc1S2	x	x	n	n	x	u
COc1ccc(C(C[N+](=O)[O-])c2c(-c3ccccc3)cc3ccccn23)cc1OC (stereo not given)	u	x	u	u	n	n
CC(=O)n1cc(Nc2ccccc2C(=O)O)c2ccccc21	n	n	n	n	n	n
C/C(=N\NC(=O)C12CCC(C)(C(=O)O1)C2(C)C)c1ccccc1O (stereo not given)	x	n	-103	n	x	u
COCCn1c(=O)c(-c2cc(F)cc(F)c2)nc2cnc(Oc3ccccc3)nc21	x	x	x	n	x	x
CCN1C(C(=O)c2ccccc2)=C(OC(=O)c2ccc(OC)cc2)c2ccccc2S1(=O)=O	n	x	-68.1	n	n	x
COc1ccc(S(=O)(=O)N2CCC3CC2c2cc(-c4ccc5c(c4)OCO5)ccc23)cc1 (stereo not given)	x	x	n	n	x	x
C[N+](C)(C)CCOC(=O)CBr	n	x	n	n	n	u
COc1cc(/C=C2/SC(=S)N(Cc3ccccc3)C2=O)ccc1OS(C)(=O)=O	x	n	-69	n	x	u
COc1ccc(S(=O)(=O)N(CC(=O)NN=C2CCN(C)CC2)c2cc(Cl)ccc2OC)cc1OC	n	n	n	n	n	n
CN1CCc2cccc3c2C1Cc1ccc(O)c(O)c1-3 (stereo not given)	16µM!	n	n	n	n	n
Cc1cc(C)n(-c2ccc(C(=O)N3CCN(S(=O)(=O)c4cccc(Br)c4)CC3)cc2)n1	x	x	-64	u	x	7.9µM
Cc1ccccc1Nc1nnc(-c2ccc(C)c(S(=O)(=O)NCC3CCCO3)c2)c2ccccc12 (stereo not given)	u	x	-75.9	n	n	x
Cn1c(SCC(=O)N2CCN(c3ccccc3)CC2)nnc1-c1c[nH]c2ccccc12	x	n	-80	18µM	x	u
Cc1cc(C)cc(C(O)c2ncc(-c3ccccc3C)[nH]2)c1 (stereo not given)	x	x	n	n	x	x
COc1ccc(CNC(=O)C2CCN(S(=O)(=O)c3c(C)noc3/C=C/c3cccs3)CC2)cc1	n	x	n	n	n	x
CCOc1ccc(C2CC(=O)c3c([nH]c(C(=O)OC4CCCCCC4)c3C)C2)cc1 (stereo not given)	n	x	n	n	n	x
COc1ccc(CCNC(=O)c2c(C)nn(CC(C)C)c2Cl)cc1	n	n	n	n	2.24µM	n
Cc1nn(C(=O)c2ccccc2)c(C)c1S(=O)(=O)N1CCCCCC1	x	x	n	n	n	x
CCc1ccc(OC2=NS(=O)(=O)c3ccccc32)cc1	x	n	n	n	x	n
COc1ccc(CN2C(=O)C(NC(=O)c3ccccc3C)(C(F)(F)F)N=C2c2ccccc2)cc1 (stereo not given)	u	x	-102.7	n	u	x
COc1ccc(SN=C2C(C)=CC(=O)C=C2C)cc1	n	n	n	u	u	n
CCN(CC)CCc1c(C)[nH]c(C(=O)OCc2ccccc2)c1C	25.9µM	n	n	n	n	u
COc1cc(OC)cc(C(=O)Nc2ccccc2-c2nnn(CC(=O)Nc3cc(C)on3)n2)c1	n	n	-62.7	u	x	n
O=C(COc1ccccc1)Nc1c(C(=O)N2CCC(N3CCCCC3)CC2)oc2ccccc12	x	n	-70	n	x	n
SMILES	MARV entry inh	SARS PLP yeast	HCMV inh	FMDV inh	LASV entry inh	HCV inhibitor
COC(=O)c1sccc1NC(=O)Nc1ccc(Cl)c(Cl)c1	u	n	-70.7	n	n	u
COc1ccc(N2C(=O)/C(=C/c3cccs3)C(=O)NC2=S)cc1	n	n	n	25.1µM	n	n
COc1ccc2cc([C@@H](C#N)C3CCCC3)ccc2c1	x	x	n	x	x	x
CCOC(=O)c1c(C)nc2c(c1-c1ccccc1)C(=O)c1ccccc1-2	u	n	-101.0	n	u	u
CCCC1/C(=N/O)CC(c2ccccc2)NC1c1ccccc1 (stereo not given)	u	n	-101.2	u	n	n
CCOC(=O)Cc1csc(NC(=O)c2c(-c3ccccc3)noc2C)n1	n	n	n	n	n	n
CC(C)(C)c1ccc(C2=CC(c3ccccc3F)n3ncnc3N2)cc1 (stereo not given)	x	x	n	n	x	n
CC(c1ccccc1)n1c(SCC(=O)N2CC(=O)Nc3ccccc32)nc2ccccc2c1=O (stereo not given)	u	n	-81.4	u	u	u
CC1=C(c2ccc(C)cc2)S(=O)(=O)NC1=NCc1cccc(F)c1	n	x	u	n	n	x
Cc1nn(C)c(C)c1CNC(=O)c1cnn2c1NC(c1ccccc1)CC2C(F)(F)F (stereo not given)	n	n	u	x	n	n
NC(=O)[C@@H]1CCCN1C(=O)CCN1Cc2ccccc2OC(c2ccccc2F)C1 (stereo not given in full)	x	x	x	n	x	x
O=C(N/N=C/c1c(O)n(CCc2ccc(F)cc2)c(=O)[nH]c1=O)c1ccccc1	x	n	n	n	x	n
CC(=NCCc1c[nH]c2ccccc12)c1c(O)n(Cc2ccccc2)c(=O)[nH]c1=O	u	n	u	u	11µM	u
CC(=O)N1CCN(c2ccc(N)cc2)CC1	x	n	-74	n	x	x
CCOC(=O)NN=Cc1ccccc1-c1cc(OC)ccc1OC	n	x	x	x	x	x
CCN1CCN(C(=O)c2cnn3c(C(F)F)cc(-c4ccc(C)cc4)nc23)CC1	u	n	n	n	n	n
CCOC(=O)Cn1c2c(c(=N)c3ccccc31)CCC2	n	n	n	n	n	n
COc1ccc(/C=C/c2c(-c3ccc(OC)cc3)sc3cc(OC)c(OC)cc23)cc1	x	n	n	n	x	2.5µM
COc1cc(/C=C2\SC(=S)N(CC(=O)Nc3ccc(O)cc3)C2=O)cc(OC)c1OC	x	n	-75	n	x	n
O=C(N/C(=C\c1ccc([N+](=O)[O-])cc1)C(=O)N1CCOCC1)c1ccco1	n	n	n	n	n	n
CC(=NCCc1ccccc1)c1c(O)n(C)c(=O)n(C)c1=O	n	n	u	n	n	n
CN(C)C=C1C(=O)N(C2CCCCC2)C(=O)N(C2CCCCC2)C1=O	n	n	n	18µM	u	n
Cc1cc(SCC(=O)Nc2cccc(S(=O)(=O)N3CCOCC3)c2)nc2ccccc12	x	n	n	n	x	13µM
CC(=O)Nc1ccc(S(=O)(=O)N[C@H]2CC[C@@]34CCCN3C(=O)CCC[C@H]4[C@H]2Cc2ccccc2)cc1	x	x	n	x	x	x
Cc1ccc(Cl)cc1N1CCN(C(=O)c2ccccc2SCC(=O)N2CCCC2)CC1	x	n	n	u	x	11µM
COc1ccc2c(c1)-c1nc(/N=C/c3ccc(O)c(OC)c3)sc1CC2	u	n	x	n	n	11.2µM

Compound activity (PubChem BioAssay)
